What all share (test): PBM; 200 nM protein, PBS
Common to all, as to conditions: dsDNA, one strand shown

Experiment [1] deals with HOXA4 (Homo sapiens, UniProt Q00056 201-287, W262R).
For experiment [2], the target named is HOXA4 (Homo sapiens, UniProt Q00056 201-287, R217L).
Experiment [3] deals with HOXA4 (Homo sapiens, UniProt Q00056 201-287).
Experiment [4] concerns the target HOXA4 (Homo sapiens, UniProt Q00056 201-287, W262F).
Experiment [5] addresses HOXC9 (Homo sapiens, UniProt P31274 178-260, K195R).
Experiment [6] concerns the target HOXC10 (Homo sapiens, UniProt Q9NYD6 254-340).
The target in experiment [7] is HOXA2 (Homo sapiens, UniProt O43364 129-215, R185T).
The target of experiment [8] is HOXC9 (Homo sapiens, UniProt P31274 178-260).
In experiment [9] the target is HOXC9 (Homo sapiens, UniProt P31274 178-260, R193K).
The target in experiment [10] is HOXA2 (Homo sapiens, UniProt O43364 129-215, R185K).
In experiment [11] the target is HOXC10 (Homo sapiens, UniProt Q9NYD6 254-340, K271E).
In experiment [12] the target is HOXC9 (Homo sapiens, UniProt P31274 178-260, R222W).
For experiment [13], the target named is HOXA2 (Homo sapiens, UniProt O43364 129-215, Y150S).
Experiment [14] concerns the target HOXA2 (Homo sapiens, UniProt O43364 129-215).
Experiment [15] has as its target PRRX1 (Homo sapiens, UniProt P54821 80-166, F113S).
The target in experiment [16] is MSX2 (Homo sapiens, UniProt P35548 130-214, R199I).
In experiment [17] the target is MSX2 (Homo sapiens, UniProt P35548 130-214).
Experiment [18] has as its target MSX2 (Homo sapiens, UniProt P35548 130-214, F161Y).
Experiment [19] deals with PRRX1 (Homo sapiens, UniProt P54821 80-166).
Experiment [20] concerns the target ALX4 (Homo sapiens, UniProt Q9H161 200-286).
The target of experiment [21] is ALX4 (Homo sapiens, UniProt Q9H161 200-286, Q225E).
ALX4 (Homo sapiens, UniProt Q9H161 200-286, Q225E), sequence (Q9H161 200-286 Q225E): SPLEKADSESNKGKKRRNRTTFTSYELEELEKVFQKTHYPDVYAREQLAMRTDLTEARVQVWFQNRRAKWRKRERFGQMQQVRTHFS

HOXC9 (Homo sapiens, UniProt P31274 178-260, K195R), sequence (P31274 178-260 K195R): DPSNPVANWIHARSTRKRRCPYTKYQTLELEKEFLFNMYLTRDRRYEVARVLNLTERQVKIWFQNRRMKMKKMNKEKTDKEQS
HOXA4 (Homo sapiens, UniProt Q00056 201-287), sequence (Q00056 201-287): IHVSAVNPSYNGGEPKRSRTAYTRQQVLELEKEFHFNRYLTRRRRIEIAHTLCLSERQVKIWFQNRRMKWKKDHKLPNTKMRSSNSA
HOXA4 (Homo sapiens, UniProt Q00056 201-287, R217L), sequence (Q00056 201-287 R217L): as the sequence (Q00056 201-287) above, with R17L counted along it
HOXC9 (Homo sapiens, UniProt P31274 178-260, R222W), sequence (P31274 178-260 R222W): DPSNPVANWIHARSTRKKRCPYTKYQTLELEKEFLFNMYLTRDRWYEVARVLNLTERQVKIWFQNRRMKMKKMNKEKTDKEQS
HOXA4 (Homo sapiens, UniProt Q00056 201-287, W262R), sequence (Q00056 201-287 W262R): as the sequence (Q00056 201-287) above, with W62R counted along it
HOXA4 (Homo sapiens, UniProt Q00056 201-287, W262F), sequence (Q00056 201-287 W262F): as the sequence (Q00056 201-287) above, with W62F counted along it
HOXC9 (Homo sapiens, UniProt P31274 178-260), sequence (P31274 178-260): as the sequence (P31274 178-260 R222W) above, with W45R counted along it
HOXC9 (Homo sapiens, UniProt P31274 178-260, R193K), sequence (P31274 178-260 R193K): as the sequence (P31274 178-260 R222W) above, with R16K, W45R counted along it
HOXC10 (Homo sapiens, UniProt Q9NYD6 254-340, K271E), sequence (Q9NYD6 254-340 K271E): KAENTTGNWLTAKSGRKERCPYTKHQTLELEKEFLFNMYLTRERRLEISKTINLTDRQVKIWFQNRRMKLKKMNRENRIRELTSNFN
PRRX1 (Homo sapiens, UniProt P54821 80-166), sequence (P54821 80-166): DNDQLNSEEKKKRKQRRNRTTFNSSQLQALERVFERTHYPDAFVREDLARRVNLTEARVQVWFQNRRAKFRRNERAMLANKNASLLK
PRRX1 (Homo sapiens, UniProt P54821 80-166, F113S), sequence (P54821 80-166 F113S): as the sequence (P54821 80-166) above, with F34S counted along it
HOXC10 (Homo sapiens, UniProt Q9NYD6 254-340), sequence (Q9NYD6 254-340): as the sequence (Q9NYD6 254-340 K271E) above, with E18K counted along it
HOXA2 (Homo sapiens, UniProt O43364 129-215), sequence (O43364 129-215): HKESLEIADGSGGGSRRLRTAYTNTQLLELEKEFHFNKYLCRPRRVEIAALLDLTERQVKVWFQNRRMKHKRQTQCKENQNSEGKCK
MSX2 (Homo sapiens, UniProt P35548 130-214, F161Y), sequence (P35548 130-214 F161Y): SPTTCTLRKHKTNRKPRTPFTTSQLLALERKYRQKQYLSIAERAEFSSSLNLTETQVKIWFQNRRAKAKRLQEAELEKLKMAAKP
HOXA2 (Homo sapiens, UniProt O43364 129-215, R185K), sequence (O43364 129-215 R185K): as the sequence (O43364 129-215) above, with R57K counted along it
MSX2 (Homo sapiens, UniProt P35548 130-214, R199I), sequence (P35548 130-214 R199I): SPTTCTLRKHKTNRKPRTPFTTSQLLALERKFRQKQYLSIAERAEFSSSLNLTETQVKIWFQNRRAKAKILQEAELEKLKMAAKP
MSX2 (Homo sapiens, UniProt P35548 130-214), sequence (P35548 130-214): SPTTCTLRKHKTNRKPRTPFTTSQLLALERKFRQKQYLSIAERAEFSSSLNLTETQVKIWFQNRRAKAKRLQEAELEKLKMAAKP
ALX4 (Homo sapiens, UniProt Q9H161 200-286), sequence (Q9H161 200-286): as the sequence (Q9H161 200-286 Q225E) above, with E26Q counted along it
HOXA2 (Homo sapiens, UniProt O43364 129-215, R185T), sequence (O43364 129-215 R185T): as the sequence (O43364 129-215) above, with R57T counted along it
HOXA2 (Homo sapiens, UniProt O43364 129-215, Y150S), sequence (O43364 129-215 Y150S): as the sequence (O43364 129-215) above, with Y22S counted along it

With AACATTAG, the binding signal with HOXA4 [1] was 10.2 upbm affinity estimate (log intensity, higher = more binding, comparable within an allelic series); in the experiment with HOXA4 [2] it was 10.8 upbm affinity estimate (log intensity, higher = more binding, comparable within an allelic series); with HOXA4 [3] it was 12.4 upbm affinity estimate (log intensity, higher = more binding, comparable within an allelic series); with HOXA4 [4] it was 10.7 upbm affinity estimate (log intensity, higher = more binding, comparable within an allelic series).

With GGCGAGCC, the binding signal in the experiment with HOXA4 [1] is 9.78 upbm affinity estimate (log intensity, higher = more binding, comparable within an allelic series); with HOXA4 [2], 9.59 upbm affinity estimate (log intensity, higher = more binding, comparable within an allelic series); with HOXA4 [3] it was 9.66 upbm affinity estimate (log intensity, higher = more binding, comparable within an allelic series); in the experiment with HOXA4 [4], 9.76 upbm affinity estimate (log intensity, higher = more binding, comparable within an allelic series).

As for AATCCCCC, the binding signal in the experiment with HOXA4 [1] was 9.83 upbm affinity estimate (log intensity, higher = more binding, comparable within an allelic series); with HOXA4 [2], 9.86 upbm affinity estimate (log intensity, higher = more binding, comparable within an allelic series); with HOXA4 [3], 9.87 upbm affinity estimate (log intensity, higher = more binding, comparable within an allelic series); in the experiment with HOXA4 [4], 9.73 upbm affinity estimate (log intensity, higher = more binding, comparable within an allelic series).

As for CACACCGG, the binding signal is 9.76 upbm affinity estimate (log intensity, higher = more binding, comparable within an allelic series) with HOXA4 [1]; 9.68 upbm affinity estimate (log intensity, higher = more binding, comparable within an allelic series) in the experiment with HOXA4 [2]; 9.76 upbm affinity estimate (log intensity, higher = more binding, comparable within an allelic series) with HOXA4 [3]; 9.81 upbm affinity estimate (log intensity, higher = more binding, comparable within an allelic series) in the experiment with HOXA4 [4].

As to CCCCGACC, the binding signal in the experiment with HOXA4 [1] is 9.87 upbm affinity estimate (log intensity, higher = more binding, comparable within an allelic series); with HOXA4 [2], 9.84 upbm affinity estimate (log intensity, higher = more binding, comparable within an allelic series); with HOXA4 [3], 9.87 upbm affinity estimate (log intensity, higher = more binding, comparable within an allelic series); with HOXA4 [4], 9.99 upbm affinity estimate (log intensity, higher = more binding, comparable within an allelic series).

For the sequence AAGCTAAT, the binding signal with HOXA4 [1] was 10.3 upbm affinity estimate (log intensity, higher = more binding, comparable within an allelic series); with HOXA4 [3], 12.3 upbm affinity estimate (log intensity, higher = more binding, comparable within an allelic series).

For the sequence GTCTATAA, the binding signal with HOXA4 [1] is 10.4 upbm affinity estimate (log intensity, higher = more binding, comparable within an allelic series); with HOXA4 [3] it was 11.4 upbm affinity estimate (log intensity, higher = more binding, comparable within an allelic series).

Take CCAGTCGG: the binding signal with HOXC9 [5] is 9.76 upbm affinity estimate (log intensity, higher = more binding, comparable within an allelic series); with HOXC10 [6], 10.1 upbm affinity estimate (log intensity, higher = more binding, comparable within an allelic series); with HOXA2 [7], 7.11 upbm affinity estimate (log intensity, higher = more binding, comparable within an allelic series); in the experiment with HOXC9 [8], 9.93 upbm affinity estimate (log intensity, higher = more binding, comparable within an allelic series); in the experiment with HOXC9 [9] it was 9.79 upbm affinity estimate (log intensity, higher = more binding, comparable within an allelic series); with HOXA2 [10], 10.4 upbm affinity estimate (log intensity, higher = more binding, comparable within an allelic series). In addition, the binding signal was 10 upbm affinity estimate (log intensity, higher = more binding, comparable within an allelic series) with HOXC10 [11]; 9.69 upbm affinity estimate (log intensity, higher = more binding, comparable within an allelic series) with HOXC9 [12]; 10.4 upbm affinity estimate (log intensity, higher = more binding, comparable within an allelic series) with HOXA2 [13]; 7.25 upbm affinity estimate (log intensity, higher = more binding, comparable within an allelic series) with HOXA2 [14].

On to GGCGCGCC, for which the binding signal with HOXC9 [5] was 9.93 upbm affinity estimate (log intensity, higher = more binding, comparable within an allelic series); in the experiment with PRRX1 [15], 9.33 upbm affinity estimate (log intensity, higher = more binding, comparable within an allelic series); with HOXC9 [8], 10.1 upbm affinity estimate (log intensity, higher = more binding, comparable within an allelic series); in the experiment with MSX2 [16] it was 9.71 upbm affinity estimate (log intensity, higher = more binding, comparable within an allelic series); with HOXC9 [9], 9.89 upbm affinity estimate (log intensity, higher = more binding, comparable within an allelic series); with MSX2 [17], 10.1 upbm affinity estimate (log intensity, higher = more binding, comparable within an allelic series). For the same sequence, the binding signal is 9.82 upbm affinity estimate (log intensity, higher = more binding, comparable within an allelic series) with HOXC9 [12]; 10 upbm affinity estimate (log intensity, higher = more binding, comparable within an allelic series) with MSX2 [18]; 9.73 upbm affinity estimate (log intensity, higher = more binding, comparable within an allelic series) with PRRX1 [19].

With GCCCGAGC, the binding signal was 9.54 upbm affinity estimate (log intensity, higher = more binding, comparable within an allelic series) in the experiment with HOXC9 [5]; 8.18 upbm affinity estimate (log intensity, higher = more binding, comparable within an allelic series) with ALX4 [20]; 8.13 upbm affinity estimate (log intensity, higher = more binding, comparable within an allelic series) in the experiment with ALX4 [21]; 9.62 upbm affinity estimate (log intensity, higher = more binding, comparable within an allelic series) in the experiment with HOXC9 [8]; 9.44 upbm affinity estimate (log intensity, higher = more binding, comparable within an allelic series) with HOXC9 [9]; 9.78 upbm affinity estimate (log intensity, higher = more binding, comparable within an allelic series) in the experiment with HOXC9 [12].

For the sequence CCCTCCAG, the binding signal in the experiment with HOXC9 [5] is 9.59 upbm affinity estimate (log intensity, higher = more binding, comparable within an allelic series); in the experiment with HOXC10 [6] it was 10.1 upbm affinity estimate (log intensity, higher = more binding, comparable within an allelic series); in the experiment with HOXC9 [8] it was 9.64 upbm affinity estimate (log intensity, higher = more binding, comparable within an allelic series); with HOXC9 [9] it was 9.54 upbm affinity estimate (log intensity, higher = more binding, comparable within an allelic series); in the experiment with HOXC10 [11], 10.1 upbm affinity estimate (log intensity, higher = more binding, comparable within an allelic series); with HOXC9 [12], 9.74 upbm affinity estimate (log intensity, higher = more binding, comparable within an allelic series).

As for CGCTTAAC, the binding signal with HOXA4 [1] was 10.2 upbm affinity estimate (log intensity, higher = more binding, comparable within an allelic series); with HOXA4 [3], 11.2 upbm affinity estimate (log intensity, higher = more binding, comparable within an allelic series); in the experiment with HOXA4 [4] it was 10.3 upbm affinity estimate (log intensity, higher = more binding, comparable within an allelic series).

For the sequence ATATTGAC, the binding signal was 11.1 upbm affinity estimate (log intensity, higher = more binding, comparable within an allelic series) in the experiment with HOXC9 [5]; 10.1 upbm affinity estimate (log intensity, higher = more binding, comparable within an allelic series) with PRRX1 [15]; 11.1 upbm affinity estimate (log intensity, higher = more binding, comparable within an allelic series) in the experiment with HOXC9 [8]; 11.1 upbm affinity estimate (log intensity, higher = more binding, comparable within an allelic series) with HOXC9 [9]; 11.4 upbm affinity estimate (log intensity, higher = more binding, comparable within an allelic series) with PRRX1 [19].
